This is part of a sample that, as a whole, favours compounds with a hit. Of some 83,000 tested, about 20% had one in any assay.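 A percent growth of 40 corresponds to 60% growth inhibition; 0 means no net growth; -100 means all cells died. Active threshold: below 10.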 Calls of active or inactive are those of the source.

The experiment deals with SR leukemia. The experiment is described as follows: NCI-60 one-dose screen, 48 h (100 = growth as untreated, 0 = no growth, -100 = all killed). Conditions: 10 µM.
For the compound `CCc1ccc(-c2ccc(-n3nc(C)c4c(N)nc(Cc5ccccc5)nc43)cc2)cc1`, the growth was 21.2% (inactive).

Consider `O=C(Nc1ccc(F)cc1)c1cc2ccccc2cc1O`, for which the growth was 43.2% (inactive).

Turning to `Nc1nccc(OCCO)n1`, the growth is 95.9% (inactive).

With `O=C(CCCCNC(=O)c1nc(-c2ccccc2)n(-c2ccccc2)n1)NO`, the growth is 76% (inactive).

In the case of `COc1cc(-c2nn(-c3ccc(NC(=O)NCCNS(=O)(=O)c4ccc(F)cc4)cc3)cc2-c2ccncc2)ccc1Cl`, the growth is 1.26% (active).

As to `O=C(Nc1ccc2c(O)cc(S(=O)(=O)O)cc2c1)c1ccc([N+](=O)[O-])cc1`, the growth is 60.9% (inactive).

On to `COC(=O)C1(O)NC(=C(C#N)C#N)C(C#N)=C1C(=O)c1ccc(OC)c(OC)c1` (centres undefined), for which the growth is 89.7% (inactive).

As for `C=CCn1c(SCC(=O)Nc2ccc(C(=O)/C=C/c3ccc(OC)cc3)cc2)nnc1-c1ccc(OC)c(OC)c1`, the growth is 58.7% (inactive).

Regarding `COc1cc(NC(=O)Nc2cnc(Nc3ccc(N4CCOCC4)cc3)nc2Oc2cccc(OC)c2)cc(OC)c1`, the growth is 46.1% (inactive).

With `Cc1cc(SCc2ccccc2)nc(N)n1`, the growth is 106% (inactive).

On to `Cc1nn(-c2ccc(-c3ccc(OC(F)(F)F)cc3)cc2)c2nc(Cc3ccccc3)nc(N)c12`, for which the growth is 41.8% (inactive).

For the compound `O=C(CSc1nnc(-c2ccc(Cl)cc2)o1)Nc1ccc(C(=O)/C=C/c2ccc(Cl)cc2)cc1`, the growth is 98.3% (inactive).

For `CN(C)CCN(Cc1ccccc1)c1ccc2ccccc2n1`, the growth was 98.6% (inactive).

Take `CCN(CC)CCOc1cccc2c1C(=O)c1cccc(OCCN(CC)CC)c1C2=O`: the growth is 10.3% (inactive).

As to `O=C(NCCCNS(=O)(=O)c1ccc(Cl)cc1)Nc1ccc(-n2cc(-c3ccncc3)c(-c3ccc(Cl)c(O)c3)n2)cc1`, the growth was 17% (inactive).

Consider `C1CN(CC2CCC(CN3CCOCC3)O2)CCO1` (centres undefined), for which the growth is 61.7% (inactive).

In the case of `NC(N)=N/N=C(\c1ccccc1)C(O)c1ccccc1` (centres undefined), the growth is 95.9% (inactive).

For the compound `CCOC(=O)c1cc(C(=O)c2cc(OC)cc(OC)c2)n2nc(C)ccc12`, the growth is 18.4% (inactive).

Turning to `COc1ccc(/C=C2\CCCC3C2=Nc2ccccc2NC3c2ccc(OC)cc2)cc1` (centres undefined), the growth was 53.9% (inactive).

Consider `CCN(CC)CC(=O)N(CC)c1ccc(C)c(Cl)c1`, for which the growth was 82.3% (inactive).

With `C=C(C)[C@@H]1CC[C@]2(COCCC#N)CC[C@]3(C)[C@H](CC[C@@H]4[C@@]5(C)Cc6c([nH]c7ccccc67)C(C)(C)[C@@H]5CC[C@]43C)[C@@H]12`, the growth was 94.7% (inactive).

In the case of `Fc1ccc2[nH]cc(-c3nc(-c4ccsc4)cs3)c2c1`, the growth was 86.2% (inactive).

`Cc1cc(=O)n2nnc3cc(Cl)c(Cl)cc3n12`: the growth is 70.5% (inactive).

Consider `O=C(/C=C/C=C/c1c(C2CC2)nc2ccccc2c1-c1ccc(F)cc1)c1cccs1`, for which the growth was -6.7% (active).

As to `CC(=O)[C@H]1CC[C@]2(C)[C@@H]1CC[C@@H]1[C@@]3(C)CC(CCC#N)(CCC#N)C(=O)C(C)(C)[C@@H]3CC[C@]12C`, the growth was 101% (inactive).

As for `S=C(NCc1ccccc1)NCc1ccccc1`, the growth was 98.4% (inactive).

Take `CN1CCN(CCC(=O)Nc2cccc(-n3cc(-c4ccncc4)c(-c4ccc(Cl)c(O)c4)n3)c2)CC1`: the growth is 5.5% (active).

As for `O=S(=O)(O)c1cccc(Nc2ccc3ccccc3c2)c1`, the growth is 92% (inactive).

On to `CN1CCN(CC(=O)Nc2cccc(-n3cc(-c4ccncc4)c(-c4ccc(Cl)c(O)c4)n3)c2)CC1`, for which the growth is 5.84% (active).

Source of the values: PubChem BioAssay (NCI).
